# Measurements taken from PubChem BioAssay (Tox21).
# Records with an inconclusive call do not appear. Where a call stands in place of a potency, no number is given. Some compounds were tested as several samples or in several runs, with calls that do not always agree. The source made the active and inactive calls. Unless noted, the call rests on the fitted dose curve; in most records, active means well fitted curve in the direction sought with a large enough effect in the repeat runs; inconclusive means weak or mixed curves; inactive means no such curve, though single readings can be large; an effect the other way counts as inactive or inconclusive.
# What was measured:
# [1] = qHTS assay to identify aromatase inhibitors - cell viability counter screen (AID 743084);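 further: cells stimulated with testosterone during compound exposure; nearly all actives have a fitted effect of over 55% in size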; further: potency means the concentration at half of the fitted maximal effect
# [2] = molecular target: Aryl hydrocarbon receptor (Homo sapiens) (UniProt P35869); assay: qHTS assay to identify small molecule that activate the aryl hydrocarbon receptor (AhR) signaling pathway (AID 743085); further: nearly all actives have a fitted effect of over 15% in size; further: potency means the concentration at half of the fitted maximal effect;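 on activation: HG2L7.5c1 human HepG2 liver cells with stably integrated DRE-driven firefly reporter; series mostly up to about 70 µM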
# Procedure, shortened: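 Measured in HG2L7.5c1 cells: CellTiter-Fluor signal (30 min incubation, 37C) for viability, then luciferase luminescence (30 min, room temperature). Compound contact time was 24 h at 37C, following a 5 h pre-incubation.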
# [3] = qHTS assay to identify small molecule that activate the aryl hydrocarbon receptor (AhR) signaling pathway - cell viability counter screen (AID 743086); further: nearly all actives have a fitted effect of over 45% in size; further: potency means the concentration at half of the fitted maximal effect;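 on viability change, negative = cytotoxic: HepG2 liver cells carrying the AhR DRE luciferase reporter; series mostly up to about 70 µM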
# Procedure, shortened: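 Cytotoxicity counter screen: CellTiter-Fluor signal (30 min, 37 C) in 4000 HepG2 cells/well carrying the DRE-luciferase reporter, following 24 h compound exposure at 37 C.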
# [4] = molecular target: Peroxisome proliferator-activated receptor gamma (Homo sapiens) (UniProt P37231); assay: qHTS assay to identify small molecule agonists of the peroxisome proliferator-activated receptor gamma (PPARg) signaling pathway (AID 743094; active means well fitted activation curve with a large enough effect in the signal ratio in the repeat runs, not every such curve was filed as active; the % refers to the signal ratio)
# Procedure, shortened: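 GeneBLAzer PPARg UAS-bla HEK293H cells carrying a stably integrated beta-lactamase reporter were pre-incubated 5 h at 37C, then exposed to compounds in DMSO for 17 h at 37C; LiveBLAzer B/G FRET substrate was added for 1 h at room temperature and fluorescence read.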
# [5] = molecular target: Peroxisome proliferator-activated receptor gamma (Homo sapiens) (UniProt P37231); assay: qHTS assay to identify small molecule antagonists of the peroxisome proliferator-activated receptor gamma (PPARg) signaling pathway (AID 743191; calls by dose curve; further: nearly all actives have a fitted effect of over 30% in size; further: potency means the concentration at half of the fitted maximal effect; on ratio activity, negative = inhibition: series mostly up to about 63 µM)
# Procedure, shortened: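 Beta-lactamase reporter under UAS control in HEK293H PPARg-bla cells; compound treatment 17 h at 37C. Read-out: fluorescence intensity after 1 h room-temperature incubation with LiveBLAzer B/G FRET substrate.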
# [6] = qHTS assay to identify small molecule antagonists of the peroxisome proliferator-activated receptor gamma (PPARg) signaling pathway - cell viability counter screen (AID 743194); further: nearly all actives have a fitted effect of over 55% in size
# Procedure, shortened: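 Viability was measured as CellTiter-Glo luminescence in GeneBLAzer PPARg UAS-bla HEK293H cells. These cells had been exposed 17 h at 37 C to compounds together with rosiglitazone at 50 nM final, with the beta-lactamase readout taken in the same wells.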
# [7] = qHTS assay for small molecule agonists of the antioxidant response element (ARE) signaling pathway - cell viability counter screen (AID 743203; calls by dose curve; further: nearly all actives have a fitted effect of over 55% in size)
# Procedure, shortened: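 CellSensor ARE-bla HepG2 cells, 2,000 per well, rested 5 hrs at 37C/5% CO2, then exposed to compound in DMSO for 16 hrs; viability read as CellTiter-Glo luminescence after 30 min at room temperature, in the reporter wells.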
# [8] = qHTS assay for small molecule activators of the heat shock response signaling pathway - cell viability counter screen (AID 743209); further: nearly all actives have a fitted effect of over 50% in size
# Procedure, shortened: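 CellSensor HSE-bla HeLa cells, plated overnight at 37 C/5% CO2, were exposed to compounds in DMSO for 5 h at 37 C. Viability was then read in the same wells by CellTiter-Glo luminescence after 30 min at room temperature.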
# [9] = qHTS assay for small molecule activators of the heat shock response signaling pathway (AID 743210; active means well fitted activation curve with a large enough effect in the signal ratio in the repeat runs, with a control signal flat, not every such curve was filed as active; the % refers to the signal ratio;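 further: HeLa cells with beta-lactamase reporter driven by heat shock elements; series mostly up to about 63 µM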)
# Procedure, shortened: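 HeLa HSE-bla cells, overnight plating; cpd in DMSO 5 h, 37 C; LiveBLAzer B/G FRET substrate 2.5 h RT; fluorescence intensity read.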
# [10] = qHTS assay for small molecule agonists of the antioxidant response element (ARE) signaling pathway (AID 743202; active means well fitted activation curve with a large enough effect in the signal ratio in the repeat runs, not every such curve was filed as active; the % refers to the signal ratio; further: potency means the concentration at half of the fitted maximal effect)
# Procedure, shortened: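 Quantitative high-throughput format in HepG2 cells bearing an integrated ARE-beta-lactamase reporter. Compound exposure lasted 16 h at 37 C, and fluorescence was read 2 h after adding LiveBLAzer B/G substrate at room temperature.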
# Chain of Aryl hydrocarbon receptor (Homo sapiens) (P35869 whole entry, looked up): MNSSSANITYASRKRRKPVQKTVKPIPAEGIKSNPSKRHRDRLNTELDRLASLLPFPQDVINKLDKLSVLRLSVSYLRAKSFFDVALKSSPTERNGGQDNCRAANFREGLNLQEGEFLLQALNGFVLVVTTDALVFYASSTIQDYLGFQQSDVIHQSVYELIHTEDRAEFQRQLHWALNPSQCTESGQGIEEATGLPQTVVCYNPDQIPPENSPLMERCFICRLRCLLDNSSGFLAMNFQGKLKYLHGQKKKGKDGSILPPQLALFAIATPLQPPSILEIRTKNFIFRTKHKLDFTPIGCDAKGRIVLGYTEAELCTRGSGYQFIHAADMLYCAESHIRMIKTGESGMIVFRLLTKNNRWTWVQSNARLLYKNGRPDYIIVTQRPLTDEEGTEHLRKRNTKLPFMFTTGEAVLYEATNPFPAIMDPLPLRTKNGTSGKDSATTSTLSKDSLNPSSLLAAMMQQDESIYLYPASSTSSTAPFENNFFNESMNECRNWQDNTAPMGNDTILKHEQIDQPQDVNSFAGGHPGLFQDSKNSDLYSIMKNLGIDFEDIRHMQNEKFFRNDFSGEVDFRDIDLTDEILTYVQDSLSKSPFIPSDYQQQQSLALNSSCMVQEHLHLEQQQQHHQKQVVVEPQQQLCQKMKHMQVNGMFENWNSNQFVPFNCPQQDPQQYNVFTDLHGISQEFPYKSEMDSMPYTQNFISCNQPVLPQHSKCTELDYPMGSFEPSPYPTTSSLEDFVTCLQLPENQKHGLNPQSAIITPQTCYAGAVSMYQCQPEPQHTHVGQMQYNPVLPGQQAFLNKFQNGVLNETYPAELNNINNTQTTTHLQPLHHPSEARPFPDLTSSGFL
# Chain of Peroxisome proliferator-activated receptor gamma (Homo sapiens) (P37231 whole entry, looked up): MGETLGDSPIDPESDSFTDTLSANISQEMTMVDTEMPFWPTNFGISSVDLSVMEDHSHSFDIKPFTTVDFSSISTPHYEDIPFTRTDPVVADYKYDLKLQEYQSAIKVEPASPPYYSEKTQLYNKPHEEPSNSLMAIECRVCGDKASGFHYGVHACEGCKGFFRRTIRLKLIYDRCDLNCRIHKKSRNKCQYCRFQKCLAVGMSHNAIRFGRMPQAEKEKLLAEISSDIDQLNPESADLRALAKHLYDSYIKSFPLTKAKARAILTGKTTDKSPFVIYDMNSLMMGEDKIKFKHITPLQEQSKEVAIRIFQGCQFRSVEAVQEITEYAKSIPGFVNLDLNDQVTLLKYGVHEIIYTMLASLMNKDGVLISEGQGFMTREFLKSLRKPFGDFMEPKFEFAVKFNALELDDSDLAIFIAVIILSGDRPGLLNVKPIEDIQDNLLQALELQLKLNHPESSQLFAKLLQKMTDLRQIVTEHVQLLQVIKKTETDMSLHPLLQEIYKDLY
Structure (SMILES),Potency [1],Potency [2],Potency [3],Potency [4],Potency [5],Potency [6],Potency [7],Potency [8],Potency [9],Potency [10],"ratio activity, negative = inhibition [5]",activation [10],"viability change, negative = cytotoxic [7]",activation [9],"activity change, negative = cytotoxicity [6]","activity change, negative = cytotoxicity [8]"
CCOC(=O)C1=C[C@]2(CC)CCCN3CCc4c(n1c1ccccc41)[C@@H]32,inactive,11.9 µM (active) and inactive,inactive,inactive,inactive,inactive,inactive,inactive,–,–,–,–,–,–,–,–
NCC(=O)CCC(=O)O,inactive,inactive,inactive,inactive,inactive,inactive,inactive,inactive,inactive,–,–,–,–,–,–,–
COCC(C)OC(C)=O (configuration not stated),inactive,inactive,inactive,inactive,inactive,inactive,inactive,inactive,inactive,–,–,–,–,–,–,–
O=[N+]([O-])c1cccc(S(=O)(=O)O)c1,inactive,inactive,inactive,inactive,inactive,–,inactive,inactive,inactive,–,–,–,–,–,–,–
CC[N+]1(CC)CCC(=C(c2ccccc2)c2ccccc2)C1C (configuration not stated),inactive,inactive,inactive,inactive,inactive,–,inactive,inactive,inactive,–,–,–,–,–,–,–
CC(C)(CO)[N+](=O)[O-],inactive,inactive,inactive,inactive,inactive,inactive,inactive,inactive,inactive,–,–,–,–,–,–,–
CC(=O)c1cccc([N+](=O)[O-])c1,inactive,inactive,inactive,inactive,inactive,inactive,inactive,–,inactive,–,–,–,–,–,–,–
COc1cc(Cl)c(OC)cc1N,inactive,30.6 µM (active),inactive,inactive,inactive,inactive,inactive,inactive,inactive,–,–,–,–,–,–,–
CNC(=O)CN(CCN(CCN(CC(=O)[O-])CC(=O)NC)CC(=O)[O-])CC(=O)[O-].O.[Gd+3],inactive,inactive,inactive,inactive,inactive,–,inactive,inactive,–,inactive,–,–,–,–,–,–
CCO[Si](CCCCl)(OCC)OCC,inactive,inactive,inactive,inactive,inactive,–,inactive,inactive,inactive,inactive,–,–,–,–,–,–
NCCCN1CCOCC1,inactive,inactive,inactive,inactive,inactive,inactive,inactive,inactive,inactive,–,–,–,–,–,–,–
OC[C@H]1O[C@@H](OCCc2ccc(O)cc2)[C@H](O)[C@@H](O)[C@@H]1O,inactive,inactive,inactive,inactive,inactive,–,inactive,inactive,inactive,–,–,–,–,–,–,–
C/C=C/C(=O)CC,inactive,inactive,inactive,inactive,–,–,–,–,–,–,6.72% [at 13.2 µM] (inactive),-1.61% [at 18.1 µM] (inactive),0.863% [at 18.1 µM] (inactive),-0.278% [at 13.2 µM] (inactive),–,–
C[C@H]1C[C@H]2[C@@H]3CCC4=CC(=O)C=C[C@]4(C)[C@@]3(Cl)[C@@H](O)C[C@]2(C)[C@@]1(O)C(=O)CO,inactive,inactive,inactive,inactive,inactive,–,inactive,–,inactive,inactive,–,–,–,–,–,–
NCC(=O)O,inactive,inactive,inactive,inactive,inactive,–,inactive,inactive,inactive,inactive,–,–,–,–,–,–
C/C(=C(\CCOP(=O)(O)O)SC(=O)c1ccccc1)N(C=O)Cc1cnc(C)nc1N,inactive,inactive,inactive,inactive,–,–,–,–,–,–,3.86% [at 5.95 µM] (inactive),–,8.52% [at 8.36 µM] (inactive),1.29% [at 5.95 µM] (inactive),4.9% [at 5.95 µM] (inactive),-16.4% [at 5.95 µM] (inactive)
CCOCC(O)COc1ccc(NC(=O)CC[S+](C)C)cc1 (configuration not stated),inactive,5.31 µM (active),inactive,inactive,inactive,inactive,inactive,inactive,–,–,–,–,–,–,–,–
CCCCCCCCCCCCN1CCCCCC1=O,inactive,inactive,inactive,inactive,inactive,inactive,inactive,–,–,–,–,–,–,–,–,–
CC(CC=O)c1ccccc1 (configuration not stated),inactive,inactive,inactive,inactive,inactive,–,inactive,inactive,inactive,inactive,–,–,–,–,–,–
O=C(O)CC(=O)C(=O)O,inactive,inactive,inactive,inactive,inactive,–,inactive,inactive,inactive,–,–,–,–,–,–,–
CCOC(=O)Cc1cccc2ccccc12,inactive,inactive,inactive,inactive,inactive,inactive,inactive,inactive,–,–,–,–,–,–,–,–
CCOc1ccc(N=Nc2ccc(/C=C/c3ccc(N=Nc4ccc(OCC)cc4)cc3S(=O)(=O)O)c(S(=O)(=O)O)c2)cc1,26.9 µM (active),inactive,19 µM (active),inactive,inactive,inactive,inactive,inactive,inactive,–,–,–,–,–,–,–
COC(C)(C)CCO,inactive,inactive,inactive,inactive,–,inactive,inactive,inactive,inactive,inactive,–,–,–,–,–,–
CCOC(=O)COC(=O)c1cc(Oc2ccc(C(F)(F)F)cc2Cl)ccc1[N+](=O)[O-],inactive,inactive,inactive,inactive,–,inactive,inactive,inactive,–,–,–,–,–,–,–,–
C[C@@H](c1ncncc1F)C(O)(Cn1cncn1)c1ccc(F)cc1F (some centres not stated),inactive,inactive,inactive,inactive,–,inactive,inactive,inactive,inactive,inactive,–,–,–,–,–,–
O=C(Nc1ccccc1)c1ccccc1O,inactive,21.7 µM (active),inactive,inactive,–,inactive,inactive,inactive,inactive,24.3 µM (active),–,–,–,–,–,–
CCCCOC(=O)CCCCCCCC(=O)OCCCC,inactive,inactive,inactive,inactive,inactive,–,inactive,–,inactive,–,–,–,–,–,–,–

Structure (SMILES),Potency [1],Potency [2],Potency [3],Potency [4],Potency [5],Potency [6],Potency [7],Potency [8],Potency [9],Potency [10],"ratio activity, negative = inhibition [5]",activation [10],"viability change, negative = cytotoxic [7]",activation [9],"activity change, negative = cytotoxicity [6]","activity change, negative = cytotoxicity [8]"
Cn1c(=O)cc(Oc2ccc(F)cc2F)c2cnc(NCC(C)(C)O)nc21,inactive,inactive,inactive,inactive,–,inactive,inactive,–,–,–,–,–,–,–,–,–
CO[C@@H]1[C@H](OC(=O)/C=C/C=C/C=C/C=C/C(=O)O)CC[C@]2(CO2)[C@H]1[C@@]1(C)O[C@@H]1CC=C(C)C,inactive,inactive,inactive,inactive,–,inactive,inactive,inactive,–,–,–,–,–,–,–,–
COS(=O)(=O)C(F)(F)F,inactive,inactive,inactive,inactive,–,inactive,inactive,inactive,–,inactive,–,–,–,–,–,–
c1ccc(CNCCNCc2ccccc2)cc1,inactive,inactive,inactive,inactive,–,inactive,inactive,inactive,inactive,inactive,–,–,–,–,–,–
O=P(O)(OCc1ccccc1)OCc1ccccc1,inactive,inactive,inactive,inactive,–,inactive,inactive,inactive,inactive,–,–,–,–,–,–,–
CC(C)(C)OCC1CO1 (configuration not stated),inactive,inactive,inactive,inactive,–,inactive,inactive,inactive,inactive,inactive,–,–,–,–,–,–
O=S(=O)(Oc1ccc(Cl)cc1)c1ccccc1,inactive,inactive,inactive,inactive,–,inactive,inactive,inactive,inactive,inactive,–,–,–,–,–,–
CN1CCN(C(c2ccccc2)c2ccccc2)CC1,inactive,inactive,inactive,inactive,–,inactive,inactive,–,inactive,inactive,–,–,–,–,–,–
CCOC(=O)NCCOc1ccc(Oc2ccccc2)cc1,inactive,inactive,inactive,inactive,38.9 µM (active),–,inactive,–,inactive,–,–,–,–,–,–,–
CCCCC(CC)CN1C(=O)C2C3C=CC(C3)C2C1=O (configuration not stated),54.5 µM (active),inactive,inactive,inactive,–,inactive,inactive,inactive,inactive,–,–,–,–,–,–,–
COc1ccc(C)cc1[N+](=O)[O-],inactive,inactive,inactive,inactive,–,inactive,inactive,inactive,inactive,–,–,–,–,–,–,–
O=C(O)c1ccccc1Cl,inactive,inactive,inactive,inactive,–,inactive,inactive,inactive,inactive,inactive,–,–,–,–,–,–
Cc1ncc(CO)c(C=O)c1O,inactive,inactive,inactive,inactive,–,inactive,inactive,–,–,–,–,–,–,–,–,–
COc1ccc(-c2nc3ccc(C4=NNC(=O)CC4C)cc3[nH]2)cc1 (configuration not stated),inactive,11.9 µM (active),inactive,inactive,–,inactive,inactive,inactive,inactive,inactive,–,–,–,–,–,–
CCN(CC)c1ccc2c(-c3ccccc3C(=O)O)c3ccc(=[N+](CC)CC)cc-3oc2c1,8.63 µM (active),inactive,9.69 µM (active),inactive,–,inactive,inactive,inactive,inactive,–,–,–,–,–,–,–
C[C@H](CCC(=O)O)[C@H]1CC[C@H]2[C@@H]3CC[C@@H]4C[C@H](O)CC[C@]4(C)[C@H]3C[C@H](O)[C@]12C,inactive,inactive,inactive,inactive,inactive,–,inactive,–,inactive,–,–,–,–,–,–,–
CCCCCCCN,inactive,inactive,inactive,inactive,–,inactive,inactive,inactive,–,–,–,–,–,–,–,–
CC[N+](C)(CC)CCOC(=O)C(O)(c1ccccc1)C1CCCCC1 (configuration not stated),inactive,inactive,inactive,inactive,–,inactive,inactive,inactive,inactive,inactive,–,–,–,–,–,–
NC(=O)C(c1ccccc1)(c1ccccc1)[C@@H]1CCN(CCc2ccc3c(c2)CCO3)C1,inactive,inactive,inactive,inactive,inactive,–,inactive,–,inactive,–,–,–,–,–,–,–
C=C(C)C(=O)OCCO,inactive,inactive,inactive,inactive,–,inactive,inactive,inactive,inactive,–,–,–,–,–,–,–
Nc1ccc(N)c2c1C(=O)c1ccccc1C2=O,17.2 µM (active),6.11 µM (active),21.7 µM (active),inactive,–,inactive,inactive,inactive,inactive,–,–,–,–,–,–,–
OC(CN1CCC(Cc2ccc(F)cc2)CC1)c1ccc(Cl)cc1 (configuration not stated),inactive,inactive,inactive,inactive,inactive,–,–,inactive,–,–,–,–,–,–,–,–
Nc1cccc(S(=O)(=O)c2cccc(N)c2)c1,inactive,inactive,inactive,inactive,–,inactive,inactive,inactive,inactive,–,–,–,–,–,–,–
C=CC1CC2C=CC1C2 (configuration not stated),inactive,inactive,inactive,inactive,–,inactive,inactive,–,inactive,inactive,–,–,–,–,–,–
CCOC(=O)c1cccnc1,inactive,inactive,inactive,inactive,–,inactive,inactive,–,inactive,inactive,–,–,–,–,–,–
Nc1ncn([C@H]2C[C@H](O)[C@@H](CO)O2)c(=O)n1,inactive,inactive,inactive,inactive,–,inactive,inactive,inactive,–,–,–,–,–,–,–,–
COC(=O)c1ccc(I)cc1S(=O)(=O)NC(=O)Nc1nc(C)nc(OC)n1,inactive,inactive,inactive,inactive,–,inactive,inactive,inactive,inactive,inactive,–,–,–,–,–,–
